Measurements: PubChem BioAssay AID1076 (NMMLSC, 2008)

Test: LNCaP cell loss by flow event count, confirmation, cytotoxicity control for prostate differentiation activator project, single point (AID 1076);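 also: counts scatter-gated live cells after medium removal discards detached dead cells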
Conditions: flow cytometry event count, 4 d, event count, at 10 µM, stronger effect = lower value

Structure (SMILES) | cell event count
COc1ccccc1CNC(=O)C1CCN(Cc2nc(-c3cccc(Cl)c3)oc2C)CC1 | 158
Cc1oc(-c2ccccc2F)nc1CN1CCC(C(=O)NCc2cccnc2)CC1 | 364
CCCCOc1ccccc1NC(=O)Cn1c(-c2nonc2N)nc2ccccc21 | 86.5
Cc1ccc(NC(=O)CCNS(=O)(=O)c2ccc3c(c2)oc(=O)n3C)c(C)c1 | 129
Cc1cc(=O)n2nc(N3CCCC(C(=O)NCCCN4CCc5ccccc5C4)C3)sc2n1 (stereo not drawn) | 146
COc1ccc(CC(=O)Nc2ccc(-c3nnc(-c4ccc(C)cc4)o3)cc2)cc1 | 112
CCC(=O)N(Cc1ccco1)c1nc(-c2cc(OC)ccc2OC)cs1 | 158
Cn1c(C(=O)NCCC2=CCCCC2)cc2c(=O)n3ccccc3nc21 | 132
O=C(CCn1c(=O)[nH]c2ccccc2c1=O)NCCCN1CCN(c2cccc(Cl)c2)CC1 | 354
Nc1cccc2cnccc12 | 168
CCCOc1ccc2nc(NC(=O)OC)[nH]c2c1 | 102
Cc1cccc(-c2nc(CN3CCCC(C(=O)NC4CCCC4)C3)c(C)o2)c1 (stereo not drawn) | 328
Cc1nc2c3cnn(-c4ccccc4)c3ncn2n1 | 145
Cc1ccc(C)c(N2CCN(C(=O)CCNC(=O)Cn3ccc4ccccc4c3=O)CC2)c1 | 148
CCOC(=O)c1sc2ncnc(N3CCN(c4ccc(OC)cc4)CC3)c2c1C | 76.5
N=c1n(CCO)c2ccccc2n1CCOc1ccc(Cl)cc1Cl | 272
Cc1oc(-c2ccc(Cl)cc2)nc1CN1CCC(C(=O)NCCCN2CCCC2=O)CC1 | 115
Nc1ccc(-c2nc3c(Cl)c(N)ccc3[nH]2)cc1 | 206
CCOC(=O)N1CCC(NC(=O)c2cc3c(-c4ccc(OC)c(OC)c4)nn(C)c3s2)CC1 | 398

Structure (SMILES) | cell event count
O=C(NCCCN1CCN(c2ccc(F)cc2)CC1)c1cccc(N2CCCC2=O)c1 | 263
O=C(NCCc1c[nH]c2ccccc12)C(F)(F)C(F)F | 118
COc1cc2c(C(=O)NCCCN3CCN(c4cccc(Cl)c4)CC3)cn(C)c(=O)c2cc1OC | 230
Cc1cc(N2C(=O)C3C4C=CC(C4)C3C2=O)ccc1Br (stereo not drawn) | 69.5
COc1ccc(/C=N/c2nc3ccccc3n2C)cc1OC | 35.5
COc1ccc(CCNC(=O)C2CCCN(Cc3nc(-c4ccccc4C)oc3C)C2)cc1OC (stereo not drawn) | 190
CS(=O)(=O)c1nc(-c2cccs2)cc(C(F)(F)F)n1 | 61
Cc1ccc2c(c1)c1c(n2CC(O)CNC(CO)(CO)CO)CCCC1 (stereo not drawn) | 392
CCCS(=O)(=O)N1CCCC(C(=O)NCCCN2CCN(c3ccc(F)cc3)CC2)C1 (stereo not drawn) | 47
CCOc1ccc(C(=O)Nc2ccc(Cl)cn2)cc1Cl | 86
CN1CCN(c2cc3c(c4c2[nH]c2ccccc24)C(=O)CC(C)(C)C3)CC1 | 231
CCOC(=O)C1CCN(S(=O)(=O)c2ccc(-c3nc4ccccc4s3)s2)CC1 | 136
CN(C)c1ccc(CNC2CC(C)(C)NC(C)(C)C2)cc1 | 186
Cc1ccc(C)c2[nH]c(=O)c(CN(CCN3CCCC3)C(=O)Nc3cccc(Cl)c3)cc12 | 97
CCN1CCN(CCNC(=O)C2CCCN(Cc3nc(-c4cccc(Cl)c4)oc3C)C2)CC1 (stereo not drawn) | 141
COc1ccc(-c2oc3ncn(CCN4CCOCC4)c(=N)c3c2-c2ccc(OC)cc2)cc1 | 237
COc1ccc(S(=O)(=O)Nc2ccc(F)c(Cl)c2)cc1OC | 144
CCOC(=O)N1CCN(S(=O)(=O)c2ccc(C(=O)Nc3nc4ccccc4s3)cc2)CC1 | 172
CN(C)c1ccc(-c2nn3c(-c4ccc(Cl)cc4Cl)nnc3s2)cc1 | 65.5
